# Screening results: PubChem, National Center for Advancing Translational Sciences (NCATS)
# Hits are enriched below; roughly 1.2% of the tested compounds scored in any of these assays.
# NPSR antag: antagonists of human neuropeptide S receptor cAMP signaling. Q6W5P4. CHO-NPSR cells, cAMP TR-FRET, antagonist mode. Potency, µM (highest dose often 38.3 µM), for the others: at the top dose activity change, negative = inhibition, usual class: inhibitors. hit rate 1% among 220,000. AID 1461; note: nearly all actives have a fitted effect of over 50% in size
# TrxR1 substrate: substrates of rat thioredoxin reductase 1; purified TrxR1 substrate turnover, NADPH consumption readout; Potency, µM (series often up to 114 µM), without a hit: at the top dose activity change, negative = substrate turnover; hit rate 0.01% among 390,000; note: nearly all actives have a fitted effect of over 50% in size
#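 Rat TrxR1, dispensed at 90 nM, was prereduced with 400 uM NADPH (final) for 5 min at ~22 deg C, then incubated with compound 15 min before 400 uM selenite. A first-read NADPH fluorescence drop versus no-compound background flagged substrates.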
# GALK inhibitor: inhibitors of human galactokinase; Potency, µM (titrated, usually from 57.5 µM), for inactives: top-dose activity change, negative = inhibition, hits mostly inhibitors; Purified GALK, Kinase-Glo residual ATP luminescence; P51570; hit rate 0.007% among 270,000
# Target sequence (P51570 whole entry, looked up): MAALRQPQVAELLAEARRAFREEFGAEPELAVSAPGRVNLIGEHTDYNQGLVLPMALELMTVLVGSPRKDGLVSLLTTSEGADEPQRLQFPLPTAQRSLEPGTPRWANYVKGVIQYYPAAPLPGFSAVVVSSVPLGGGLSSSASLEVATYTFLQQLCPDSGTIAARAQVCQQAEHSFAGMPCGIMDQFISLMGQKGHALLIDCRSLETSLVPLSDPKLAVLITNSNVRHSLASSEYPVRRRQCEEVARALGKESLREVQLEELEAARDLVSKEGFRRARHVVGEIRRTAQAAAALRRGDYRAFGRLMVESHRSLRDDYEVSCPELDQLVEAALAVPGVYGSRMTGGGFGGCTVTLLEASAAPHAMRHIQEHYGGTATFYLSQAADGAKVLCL
#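 5 nM enzyme, 35 uM ATP, 100 uM galactose, 20 mM HEPES pH8.0, 5 mM MgCl2; 1 h RT; residual ATP by Kinase-Glo Plus luminescence, qHTS format.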
# TrxR1 inh: rat TrxR1 inhibition. O89049. recombinant rTrxR1, NADPH fluorescence consumption, selenite substrate. Potency, µM (doses to about 114 µM), inactives show top-dose activity change, negative = inhibition, hits mostly inhibitors. hit rate 1% among 390,000. AID 588453; note: nearly all actives have a fitted effect of over 65% in size
#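 Rat TrxR1 (90 nM in the dispensed reagent) was pre-reduced with 400 uM NADPH for 5 min at room temperature, then incubated with compound for 15 min. After 400 uM selenite was added, NADPH fluorescence (Ex 340/Em 450 nm) was followed for 8 min.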
# * marks the source's active call; other numbers are inactive results; ? = inconclusive; · = no result given; ! = repeats disagree; [ ] = another dose, or the depositor's remark. Calls come from the whole dose curve; as a rule, active = well fitted curve in the direction sought with a large enough effect; inconclusive = small, poorly fitted or top-dose-only effect, or another doubt; inactive = no such curve, though single readings can be large; an effect the other way counts as inactive or inconclusive. % is set by controls: 0 for no effect and ±100 for the full control effect; potency is the fitted concentration of half-maximal effect.
SMILES,NPSR antag,TrxR1 substrate,GALK inhibitor,TrxR1 inh
[O-]/[N+](=C\c1ccncc1)c1ccc(Br)cc1,-1.6%,-5.3%,·,35.5µM*
c1ccc(-c2nnc(-c3ccccn3)nc2NC2CCCCC2)cc1,10µM*,-9.2%,-0.2%,-8.2%
Cc1nc(N/N=C/c2ccccn2)sc1C,3.98µM*,-11.0%,6.9%,-20.7%
COc1ccc(OC)c(CNC(=O)c2c(C)oc3ncn(CC(C)C)c(=O)c23)c1,·,-5.1%,·,10.1%
O=C(O)CCN1C(=O)/C(=C\c2ccc(-c3nc4ccccc4s3)o2)SC1=S,12.6µM*,-6.5%,-0.5%,-3.7%[57.1 µM]
CCc1ccc(C=O)cc1,·,-9.5%,·,-7.1%
Cc1cccc(Cn2cc(S(=O)(=O)c3ccccc3)c(=O)c3cc(F)c(N4CCOCC4)cc32)c1,·,5.7%,·,6.8%
COc1ccc(/C=C2\N=C(C)OC2=O)cc1OC,·,-14.6%,-3.1%,39.8µM*
COc1ccc(C(=O)C(CCCCC(CN(C)C)C(=O)c2ccc(OC)cc2)CN(C)C)cc1 (stereo unspecified),-8.5%[46.1 µM],-0.9%,·,-19.1%
CCc1nnc(SC(CC)C(=O)Nc2cc(C)ccc2C)c2cc3occc3n12 (stereo unspecified),·,-4.7%,·,16.6%
O=C(N/N=C\C=C\c1ccco1)c1cncc(Br)c1,-15.8%,-16.4%,-1.8%,50.1µM*
COc1cc(-c2noc(C)c2C#CCCN2C(=O)c3ccccc3C2=O)cc(OC)c1OC,·,3.5%,·,1.6%
CC(=O)N1CCc2c(sc(NC(=O)c3ccc([N+](=O)[O-])o3)c2C#N)C1,2.51µM*,-20.6%,7.3%,?
N#CC1(NC(=O)Cn2ncc(Cl)c(Cl)c2=O)CCCCC1,·,8.5%[57.1 µM],·,5.01µM*
CCNC(=O)N1CCN(/[N+]([O-])=N/Oc2ccc([N+](=O)[O-])cc2[N+](=O)[O-])CC1,·,-7.4%,·,14.1µM*
CCOc1ccccc1NC(=O)c1ccc2c(Cl)c3c(nc2c1)CCCC3,·,2.1%,·,17.8%
COc1ccc(-c2ccc3c(N)c(C(=O)NCc4ccc(Cl)cc4)sc3n2)cc1,·,33.5%,·,-5.0%
COc1cc(C2Nc3cccc4cccc(c34)N2)cc(OC)c1O,-8.5%[46.1 µM],10.6%,-2.5%,15.8µM*
COc1ccc(NC(=S)Nc2ncccc2C)c(OC)c1,-18.5%[46.1 µM],6.2%,-0.6%,1.78µM*
COC(=O)c1ccc(OCC2c3cc(OC)c(OC)cc3CCN2C(=O)c2ccc(F)cc2)cc1 (stereo unspecified),·,-3.4%[57.1 µM],·,2.9%[57.1 µM]
Cc1nnc(NC(=O)CSc2ccc(-c3ccco3)nn2)s1,1.6%,9.6%,-1.3%,17.8µM*
O=C(Nc1ccc(OCC(F)(F)C(F)F)c(C(F)(F)F)c1)c1ccccc1O,7.94µM*,8.2%,0.6%,10.9%
CC(C)CN(CCCNC(=O)CN1C(=O)COc2ccc(S(=O)(=O)N3CCCCCC3)cc21)CC(C)C,·,5.0%,-5.6%,56.2µM*!
COC(=O)c1cn[nH]c1NC(=S)Nc1ccc(C)cc1Cl,-24.5%[46.1 µM],4.8%,1.9%,?
COc1ccc(-c2nc(NC(=O)c3ccc(OCC(=O)Nc4ccc(F)cc4)c(OC)c3)sc2C)cc1,10µM*,35.0%,-0.4%,-9.0%
SMILES,NPSR antag,TrxR1 substrate,GALK inhibitor,TrxR1 inh
COc1ccc(C[C@@H]2OC3(C=CC(=O)C=C3)O[C@H]2Cc2ccc(OC)cc2)cc1,·,-0.8%,·,0.562µM*
COc1cccc(-c2nc(CS(=O)CC(=O)O)c(C)o2)c1 (stereo unspecified),2.2%[46.1 µM],2.5%,2.6%,-33.5%
CCOc1cc(/C=C2\CCCc3c2nc2ccccc2c3C(=O)O)ccc1OC,·,-12.3%,-2.8%,79.4µM*
COc1cc(C(=O)Nc2nc(-c3cc(C)ccc3C)c(C)s2)ccc1OCC(=O)Nc1ccc(F)cc1,?,32.3%,2.7%,-16.8%
CN(C)S(=O)(=O)c1cccc(-c2nn(-c3ccccc3)cc2/C=C2\SC(=S)NC2=O)c1,7.94µM*,-11.7%,-10.1%,-26.5%
O=C(CN1CCN(c2ccccc2)CC1)c1c[nH]c2ccccc12,·,7.7%[57.1 µM],0.0%,22.0%[57.1 µM]
COc1ccc(-c2cccc(NS(=O)(=O)c3cc(C)c(Cl)cc3C)c2)nn1,·,-5.2%[57.1 µM],·,18.9%[57.1 µM]
CCOc1ccc(CN2CCNC(=O)C2CC(=O)NCc2cc(C)n(C)n2)cc1 (stereo unspecified),·,1.0%,-5.9%,?
Cc1ccc(/C=C/C(=O)OCC(=O)N2CC(=O)Nc3ccccc32)o1,-5.9%,-7.2%[57.1 µM],-1.0%,28.2µM*
COC1=C/C(=C/c2c(O)c(C#N)c3ccccn23)C=CC1=O,0.7%,-6.6%,0.5%,12.6µM*
COc1ccc(C2Nc3ccccc3C(=O)N2Cc2ccco2)cc1COc1c(C)cccc1C (stereo unspecified),·,18.0%,·,20µM*
CCOc1ccc(C(=O)NCCc2sc(-c3cccc(F)c3)nc2C)cc1OCC,·,2.6%[57.1 µM],·,10.0%[57.1 µM]
Cc1cc(O)c(C(c2ccccc2)N2CCN(c3ccc(F)cc3)CC2)c(=O)n1Cc1ccco1 (stereo unspecified),·,-1.7%[57.1 µM],·,10µM*
O=C(CC1Sc2ncnn2C1=O)Nc1ccccc1 (stereo unspecified),-4.9%[46.1 µM],7.3%,-1.3%,4.47µM*
S=c1[nH]nc(Cc2sc(-c3ccccc3)nc2-c2ccccc2)o1,-14.1%[46.1 µM],-6.7%,28.2µM*,-12.6%[57.1 µM]
NS(=O)(=O)c1ccc(NC(=S)Nc2cc(Cl)c(Cl)cc2Cl)cc1,-2.5%,-2.7%,0.3%,35.5µM*
CNc1ccc(C=C2C=CC=C2)cc1,·,-5.8%,·,?
CCN(CC)Cc1cc(C(C)=O)ccc1OCC(C)C,18.2%[46.1 µM],-5.1%,5.2%,35.5µM*
O=C(C(Cl)c1ccccc1)N1CCCC1 (stereo unspecified),·,5.6%[57.1 µM],10.1%,20µM*
CCS(=O)(=O)c1nc(S(=O)(=O)c2ccc(C)cc2)c(NCc2ccccn2)s1,-9.7%,-11.6%,0.3%,-5.5%
CCOC(=O)[C@@H](C)N(C(=O)OC(C)(C)C)S(=O)(=O)N(Cc1ccccc1)[C@@H](C(=O)OC)C(C)C,·,-3.7%,·,14.2%
CC(C)(C)n1ncc2c(=O)n(Cc3ccccc3C#N)cnc21,·,4.3%,·,16.9%[57.1 µM]
COc1ccccc1N1C(=O)C=C(Sc2nc(C)cc(C)n2)C1=O,?,11.2%[11.4 µM],0.9%,2.82µM*
COC(=O)C[C@H]1c2cc(F)ccc2S(=O)(=O)N1C1CC1,·,3.2%,·,10.7%
O=C(NC1CC(=O)N(c2ccccc2)C1)c1cc2ccccc2o1 (stereo unspecified),·,5.7%[57.1 µM],·,10.0%[57.1 µM]
SMILES,NPSR antag,TrxR1 substrate,GALK inhibitor,TrxR1 inh
COc1ccc(C(=O)Oc2cc(N)n(S(=O)(=O)c3ccccc3)n2)cc1,18.0%,3.9%,5.8%,6.9%
C/C(=N\NC(=S)NC1CCCCC1)c1c(F)cccc1F,1µM*,-7.1%,9.3%,-3.0%
O=C(N/N=C/c1ccco1)C(O)c1ccccc1 (stereo unspecified),?,-0.6%,-0.8%,14.1%
O=C(Nc1ccc(N2CCCCC2)cc1)C(Cl)c1ccccc1 (stereo unspecified),-10.1%,-5.7%,3.4%,-7.5%
CCN(CC)c1cc(C)c(/C=C/c2ccnc3ccccc23)cc1C,·,-8.1%,·,4.1%
O=C(N/N=C/c1ccc(N2CCOCC2)o1)c1cccc(C(F)(F)F)c1,?,-9.6%,-0.8%,7.08µM*
CCOC(=O)c1cc2c(=O)n3cccc(C)c3nc2n(Cc2ccco2)c1=NC(=O)c1ccccc1,-21.5%[46.1 µM],3.2%[11.4 µM],-4.2%,56.2µM*!
CC(=O)c1sc(NC(=O)C=C(C)C)nc1C,13.9%[46.1 µM],-5.8%,-1.9%,2.6%
